The values that follow come from PubChem BioAssay AID932 (The Scripps Research Institute Molecular Screening Center, 2007).

Screen size: about 200,000 compounds; about 5,100 (2.5%) were called active. What follows is part of a selection rich in actives, with near analogues and random picks from the rest. Values without a mark were called inactive.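 Rule for the calls: active = activation above the screen-wide mean activation plus 3 SD (cut at about 130% in these data); inactive = the rest.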

This experiment in a line: potentiators of IFN-gamma driven STAT1 reporter – cell-based, HTS, luciferase reporter, primary screen (AID 932).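 Note: raw ratio to IFN-gamma control signal so 100% means no change and 0% no light.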 To be noted: NIH 3T3 STAT1-luciferase reporter, luminescence, at 5.5 µM, hits give high values, 100% = IFN-gamma alone, no compound. (In general: Reporter assays use an easily measured gene product as a stand-in for the process of interest.)
In the case of `COc1ccc(-c2nn(-c3ccccc3)cc2/C=C\C(=O)N2CCOCC2)cc1[N+](=O)[O-]`, the activation (% of control) was 102%.
Consider `O=c1c(Cl)c(NC2CC2)cnn1-c1ccccc1`, for which the activation (% of control) was 108%.
Take `CC(C)(C)NC(=O)NC(=O)COC(=O)Cc1c(F)cccc1Cl`: the activation (% of control) was 113%.
On to `O=c1[nH]n(-c2ccc([N+](=O)[O-])cc2)c(=O)c2ccccc12`, for which the activation (% of control) was 101%.
With `Cc1ccc(NC(=O)O/N=C/c2cccc([N+](=O)[O-])c2)cc1`, the activation (% of control) was 113%.
Turning to `COc1ccc(C2CC(c3cccs3)=Nc3ccccc3S2)cc1OC` (stereo not drawn), the activation (% of control) is 106%.
For `Cc1nn(C)c(C)c1CN(C(=O)CCc1nnc(Cc2c[nH]c3ccccc23)o1)C(C)C`, the activation (% of control) is 99.9%.
Turning to `Nc1ccc(SCCN2C(=O)c3ccccc3C2=O)cc1`, the activation (% of control) is 129% (active).
As to `O=C(CCc1nc2ccccc2c(=O)[nH]1)OCC(=O)c1cccc(Cl)c1`, the activation (% of control) was 93.7%.
For the compound `Cc1ccc(COc2ccc(C(=O)NN)cc2)cc1`, the activation (% of control) is 116%.
The figure for `O=C(Nc1ccc2nccnc2c1)c1ccco1` is 127%; for `Cc1ccc(-c2cc(C(=O)N/N=C/C=C/c3ccco3)c3ccccc3n2)cc1C` it is 78.9%.
As to `COc1ccc(NC(=O)Nc2ccc3nc(C)c(C)nc3c2)cc1`, the activation (% of control) is 103%.
Regarding `OC(c1nnc(-c2ccccc2)o1)c1cccs1` (stereo not drawn), the activation (% of control) was 117%.
With `CCOc1ccc(NC(=O)CN(C)CC(=O)NC(C)c2ccccc2)cc1OCC` (stereo not drawn), the activation (% of control) is 99.4%.
The figure for `O=C(OCC(=O)c1c[nH]c2ccccc12)c1cccc(O)c1` is 93.7%; for `Cn1c(SCc2c(F)cccc2Cl)nnc1-c1cnccn1` it is 130% (active); for `O=C(C(=O)N1CCc2ccccc2C1)c1c[nH]c2ccccc12` it is 105%.
`Cc1nnnn1/C(=C\c1ccccc1)C(=O)OCC(=O)N1CC2(C)CC1CC(C)(C)C2` (stereo not drawn): the activation (% of control) is 99.2%.
As to `CCOC(=O)Cc1csc(NC(=O)COc2ccc3c(C)cc(=O)oc3c2)n1`, the activation (% of control) is 102%.
As for `CCCC(=O)N1c2ccc(-c3csc(N)n3)cc2CC1C` (stereo not drawn), the activation (% of control) was 150% (active).
With `O=C(c1ccc(F)cc1)N1CCCC(c2nc(-c3cccs3)no2)C1` (stereo not drawn), the activation (% of control) is 96.9%.
As for `COc1ccccc1N1CCN(C(=O)c2cc(-c3ccc(Br)cc3)on2)CC1`, the activation (% of control) is 99.6%.
The figure for `Cn1c(=O)c2c(ncn2CCc2ccccc2)n(C)c1=O` is 101%; for `CCN(CC)c1ccc(C(=O)OCC(=O)c2ccco2)cc1` it is 149% (active).
`CN(C)c1ccnc(Nc2ccc(F)cc2)c1C#N`: the activation (% of control) is 98.2%.
Consider `COC(C(=O)Nc1ccc(S(=O)(=O)Nc2ccc(C)c(C)c2)cc1)c1ccccc1` (stereo not drawn), for which the activation (% of control) was 108%.
As to `COc1ccc(Br)cc1C(=O)Nc1cccc(C)c1C`, the activation (% of control) is 95.7%.
For `Cc1ccccc1NC(=O)NNC(=O)OC(C)(C)C`, the activation (% of control) is 103%.
In the case of `COc1cccc(C(=O)Nc2ccc(N3CCCC3)cc2)c1`, the activation (% of control) was 127%.
`N#Cc1cccc(Nc2c3c(nc4ccccc24)CCCC3)c1`: the activation (% of control) was 85.5%.
Take `Cc1[nH]nc(SCC(=O)NCC(C)C)c1[N+](=O)[O-]`: the activation (% of control) was 102%.
For `O=C(Cc1cccs1)Nc1nnc(C2CC2)s1` the value was 90.1%.
As for `O=C(Nc1cccc(-c2nc3ncccc3o2)c1)c1ccco1`, the activation (% of control) is 98.8%.
Take `CC(=O)OC(C(=O)NC1CCCCC1)c1ccccc1` (stereo not drawn): the activation (% of control) was 95.8%.
For `CCOc1ccc2c(c1)C(c1ccc(C)cc1)=NNC(c1ccc(C)cc1)=N2` the value was 131% (active); for `CN(C)S(=O)(=O)N1CCN(c2ccc([N+](=O)[O-])cc2)CC1`, 110%; for `Cc1ccc(C)c2[nH]c(=O)c(CCNC(=O)c3cccs3)cc12`, 102%.
For the compound `N/C(=N\OC(=O)c1ccc2c(c1)OCO2)c1ccc(Br)cc1`, the activation (% of control) was 144% (active).
In the case of `O=C(Nc1ccccc1)c1cccnc1Nc1ccccc1`, the activation (% of control) is 99.2%.
For `CC(=O)c1cc(C#N)c(N2CCCCC2)nc1C` the value was 95.1%.
For the compound `CC1(C)CC(N(Cc2ccccc2)C(=O)Cc2ccccc2)CCO1` (stereo not drawn), the activation (% of control) was 89.7%.
For `CCS(=O)(=O)Nc1cccc(-c2cc(-c3ccccc3)c3cc(C)ccc3n2)c1`, the activation (% of control) was 96.5%.
With `CC(C)NC(=O)/C(C#N)=C\c1ccc(N(C)C)c(Br)c1`, the activation (% of control) was 100%.
Regarding `Cc1ccc(C2=Nc3c(ccc4ccccc34)C(c3ccncc3)=NN2)cc1`, the activation (% of control) is 37.3%.
On to `OCCNc1nc2ccccc2[nH]1`, for which the activation (% of control) was 104%.
Consider `CCOc1ccc(C(=O)NC2CCN(CC(=O)NCc3cccs3)CC2)cc1`, for which the activation (% of control) was 105%.
Take `Cc1cc(C(=O)NCCCc2ccccc2)no1`: the activation (% of control) was 110%.
On to `COc1ccc(N/N=C2/CCCCC2=O)cc1`, for which the activation (% of control) is 105%.
The figure for `CC1=CC2=NC(=O)CC(C)(C(=O)N(CC(=O)NC(C)(C)C)Cc3ccccc3)N2C=C1` (stereo not drawn) is 106%; for `COc1ccc2nc(Nc3nc4ccc(NC(C)=O)cc4s3)sc2c1` it is 109%.
For the compound `CCn1c(/C=C/Nc2ccccc2)[n+](CC)c2ccc(C(=O)OCC(F)(F)F)cc21`, the activation (% of control) is 88.3%.
Turning to `NC(=O)c1ccccc1N=Cc1ccc2ccccc2c1`, the activation (% of control) was 124%.
Take `C/C(=N\NS(=O)(=O)c1ccc(Cl)cc1)c1ccc(NC(=O)c2ccco2)cc1`: the activation (% of control) was 142% (active).
`CCOc1ccc(CCN2C(=O)c3cccnc3C2=O)cc1OCC`: the activation (% of control) was 96.9%.
For the compound `c1ccc(CSc2nnc(-c3ccco3)c(-c3ccco3)n2)cc1`, the activation (% of control) is 97.8%.
Regarding `Cc1ccc(N=Cc2c(O)n(-c3nccs3)c(=O)c3ccccc23)c(C)c1`, the activation (% of control) is 105%.
For `Cc1cc(C(=O)Nc2ccccc2N2CCOCC2)c2ccccc2n1` the value was 102%; for `CC(C)(C)C1CCC(=NNC(=O)c2cc(-c3ccccc3)n[nH]2)CC1` (stereo not drawn), 113%; for `Cc1ccc(NC(=O)Nc2cccc(C(F)(F)F)c2)nc1`, 129% (active).
Take `Cc1c(C(=O)Nc2ccccc2)sc2nc3n(c(=O)c12)CCCCC3`: the activation (% of control) is 130% (active).
The figure for `CCOC(=O)c1ccc(NC(=S)N2CCCC2)cc1` is 100%.
Turning to `Cc1ccc([N+](=O)[O-])c(OCCCNCC(C)O)c1` (stereo not drawn), the activation (% of control) was 101%.
For `Cc1cc(NC(=O)Nc2ccccc2[N+](=O)[O-])no1` the value was 114%.
For `CC(C)COC(=O)c1ccc(NC(=O)C2C3C=CC(C3)C2C(=O)O)cc1` (stereo not drawn) the value was 138% (active); for `Cc1ccc(O)c(CCc2ccccc2)n1`, 104%; for `CCCC(=O)Nc1cccc(-c2cn3ccsc3n2)c1`, 108%.
Consider `Cc1cc(C)nc(NNC2=CC(=O)CC(C)(C)C2)n1`, for which the activation (% of control) is 115%.
For `COc1ccc(OCc2ccc(-c3nc4ccccc4c(=O)n3N)o2)cc1` the value was 127%; for `C/C(=C/C(=O)N1CCN(C)CC1)C(=O)O`, 88.6%.
The figure for `COc1ccc(-n2cnc3cc(C(=O)NC4CCCC4)ccc32)cc1` is 110%; for `C=CCNc1cnn(-c2ccc(C)cc2)c(=O)c1Cl` it is 134% (active).
Consider `COc1ccc(NC(=O)/C(Cl)=C(/Cl)S(=O)Cc2ccc(C)cc2)cn1` (stereo not drawn), for which the activation (% of control) is 222% (active).
In the case of `Cc1cccc(NC(=O)/C=C/c2ccc3c(c2)OCO3)n1`, the activation (% of control) was 135% (active).
As to `Cc1ccc(-c2csc(NC(=O)Cc3cccs3)n2)cc1C`, the activation (% of control) was 111%.
The figure for `O=C(CC(=O)N/N=C\c1ccc(F)cc1)NCCc1ccccc1` is 100%; for `COc1ccc(OC)c(/C=C/C(=O)OCC(=O)Nc2ccc3c(c2)OCCO3)c1` it is 98.4%.
Consider `O=C(Nc1nc2ccccc2s1)c1ccc2c(c1)OCO2`, for which the activation (% of control) is 130% (active).
For `O=C(Nc1nnc(CCc2ccccc2)s1)C1CCCO1` (stereo not drawn) the value was 109%; for `COc1ccc(C(=S)Nc2ccccc2)cc1`, 118%; for `COc1ccc2nc(/N=C(\N)NC(=O)Nc3ccccc3)nc(C)c2c1`, 104%.
The figure for `CC(C)N1CCC(NC(=O)Nc2ccccc2)CC1` is 95.4%; for `NC(=O)c1ccc(CN2CCC(Cc3ccccc3)CC2)cc1` it is 98.6%.
For the compound `O=C1CSC(c2ccccc2)N1c1nc(-c2ccc(Cl)cc2Cl)cs1` (stereo not drawn), the activation (% of control) is 102%.
Consider `CC1CN/C(=C\C(=O)c2ccc(Br)cc2)C(=O)N1` (stereo not drawn), for which the activation (% of control) is 172% (active).
Regarding `O=C(NC1CCCC1)c1ccc(Br)s1`, the activation (% of control) was 108%.
Take `CC(C)CC(=O)N/C(N)=N/c1nc2ccccc2s1`: the activation (% of control) was 123%.
The figure for `Nc1nc(NCCCN2CCOCC2)nc(Nc2ccccc2)c1[N+](=O)[O-]` is 103%; for `CCCC(C)C(=O)NCc1ccncc1` (stereo not drawn) it is 96.3%.
Consider `CC(C)(C)OC(=O)N/N=C/c1ccc(C(=O)O)cc1`, for which the activation (% of control) is 104%.
Regarding `COc1nc(-c2ccc(Cl)cc2)ccc1-c1noc(-c2cccs2)n1`, the activation (% of control) was 108%.
Turning to `COc1ccc(C2=NN(c3nc4ccccc4s3)C(=O)C2)cc1`, the activation (% of control) is 101%.
For `COc1ccc2nc(Nc3nc(-c4ccncc4)cs3)sc2c1` the value was 140% (active).
`N/C(=N\OC(=O)CCC1CCCCC1)c1ccccn1`: the activation (% of control) is 130% (active).
Regarding `COc1ccc(/C=C/C(=O)N2CCCC2)cc1OC`, the activation (% of control) was 84.7%.
In the case of `O=C(CCSc1ccccc1)N1CCN(c2ccccc2F)CC1`, the activation (% of control) was 135% (active).
For `CCOC(=O)c1ccccc1N1C(=O)C2Sc3[nH]c(=O)sc3C(/C=C/c3ccccc3)C2C1=O` (stereo not drawn) the value was 114%; for `O=C(Nc1ccn(Cc2ccc(F)cc2)n1)c1ccncc1`, 94.9%.
